Measured values taken from PubChem BioAssay (Tox21).
Where “and” joins values, the source holds several entries; their conditions need not be identical. Equal entries are not always repeated. Inconclusive results are not listed. Where a structure was tested more than once in an assay, its records may differ in their call. Calls of active or inactive are those of the source. Unless noted, calls follow the shape of the dose curve; as a rule, active = well fitted curve in the direction sought with a large enough effect in the repeat runs; inconclusive = weak or mixed curves; inactive = no such curve, though single readings can be large; an effect the other way counts as inactive or inconclusive.

Experiments:
[1] = qHTS assay to identify small molecule agonists of the hypoxia (HIF-1) signaling pathway (AID 1224846; active = well fitted activation curve with a large enough effect in the signal ratio in the repeat runs, not every such curve was filed as active; the % refers to the signal ratio)
Procedure, shortened: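 In ME-180 cells bearing an HRE-bla construct, 17 h treatment with DMSO-dissolved compounds at 37C was followed by CCF4-AM loading to quantify reporter induction.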

[2] = qHTS assay to identify small molecule antagonists of the estrogen related receptor (ERR) signaling pathway from Tox21 library (AID 1224848); also: nearly all actives have a fitted effect of over 50% in size; also: potency is read from the fitted curve at half-maximal effect
Procedure, shortened: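 Quantitative high-throughput format: ERR reporter cells (2,000/well) pre-incubated 6 h, treated 18 h at 37 C with compounds in DMSO alongside positive and negative controls, then read by ONE-Glo luminescence.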

[3] = qHTS assay to identify small molecule agonists of the estrogen related receptor (ERR) signaling pathway from Tox21 library (AID 1224849; calls by dose curve; also: nearly all actives have a fitted effect of over 15% in size); conditions: ERR reporter cell line, ONE-Glo luciferase, 18 h
Procedure, shortened: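 Reporter cells (ERR, NTP source) treated with Tox21 10K compounds 18 h, 37 C. Readout: ONE-Glo luminescence, 30 min RT.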

[4] = qHTS RealTime-Glo MT Cell Viability Assay in HepG2 cells - 24 hour (AID 1224867); also: nearly all actives have a fitted effect of over 50% in size; also: potency is read from the fitted curve at half-maximal effect
Procedure, shortened: (§1)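 HepG2 cells were seeded at 600 cells/well together with NanoLuc luciferase and a cell-permeant prosubstrate, preincubated 5 h at 37 C/5% CO2, then pin-dosed with compounds in DMSO. Nonlytic luminescence from viable cells was read at each time point.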

[5] = qHTS RealTime-Glo MT Cell Viability Assay in HEK293 cells - 32 hour (AID 1224868); also: nearly all actives have a fitted effect of over 50% in size; also: potency is read from the fitted curve at half-maximal effect
Procedure, shortened: (§2)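 HEK293 cells were seeded at 600 cells/well together with NanoLuc luciferase and cell-permeant prosubstrate, preincubated 5 h at 37 C/5% CO2, then given compound in DMSO by pintool. Luminescence from viable-cell prosubstrate reduction was read repeatedly over 40 h.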

[6] = qHTS RealTime-Glo MT Cell Viability Assay in HepG2 cells - 40 hour (AID 1224870); also: nearly all actives have a fitted effect of over 50% in size; also: potency is read from the fitted curve at half-maximal effect
Procedure, shortened: (§3)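 HepG2 cells (600/well) mixed with RealTime-Glo MT reagent, settled 5 h at 37 C/5% CO2 before compound addition. Nonlytic NanoLuc luminescence from viable-cell prosubstrate reduction read repeatedly during 40 h treatment at 37 C.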

[7] = qHTS RealTime-Glo MT Cell Viability Assay in HEK293 cells - 16 hour (AID 1224872); also: nearly all actives have a fitted effect of over 50% in size; also: potency is read from the fitted curve at half-maximal effect
Procedure, shortened: as §2

[8] = qHTS RealTime-Glo MT Cell Viability Assay in HepG2 cells - 8 hour (AID 1224873); also: nearly all actives have a fitted effect of over 55% in size; also: potency is read from the fitted curve at half-maximal effect
Procedure, shortened: as §3

[9] = qHTS RealTime-Glo MT Cell Viability Assay in HEK293 cells - 40 hour (AID 1224874); conditions: RealTime-Glo luminescence; max response: stronger effect = lower value; also: nearly all actives have a fitted effect of over 50% in size; also: potency is read from the fitted curve at half-maximal effect
Procedure, shortened: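 Measured as luminescence from the same continuously cultured HEK293 wells at successive time points (0, 8, 16, 24, 32, 40 h) after compound addition. Reagent present from seeding; dosing at 5 h; incubation 37 C.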

[10] = A CellTox Green Cytotoxicity Assay to monitor cytotoxicity in HepG2 cells - 16 hour (AID 1224876); also: nearly all actives have a fitted effect of over 45% in size; also: potency is read from the fitted curve at half-maximal effect
Procedure, shortened: (§4)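 Fluorescent DNA-binding dye, 600 HepG2 cells/well, 5 h preincubation then compound in DMSO; same plates read at 0–40 h, 37 C.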

[11] = qHTS RealTime-Glo MT Cell Viability Assay in HepG2 cells - 32 hour (AID 1224877); also: nearly all actives have a fitted effect of over 55% in size; also: potency is read from the fitted curve at half-maximal effect
Procedure, shortened: as §1

[12] = A CellTox Green Cytotoxicity Assay to monitor cytotoxicity in HepG2 cells - 24 hour (AID 1224878); also: nearly all actives have a fitted effect of over 45% in size; also: potency is read from the fitted curve at half-maximal effect
Procedure, shortened: as §4

[13] = A CellTox Green Cytotoxicity Assay to monitor cytotoxicity in HepG2 cells - 40 hour (AID 1224879); also: nearly all actives have a fitted effect of over 40% in size; also: potency is read from the fitted curve at half-maximal effect
Procedure, shortened: as §4

[14] = qHTS assay to identify small molecule agonists of the hypoxia (HIF-1) signaling pathway - cell viability counter screen (AID 1224844; calls by dose curve; also: nearly all actives have a fitted effect of over 50% in size)
Procedure, shortened: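 Same wells as the HIF-1 reporter screen; ME-180 cells carrying HRE-bla, 17 hr treatment at 37C; CellTiter-Glo luminescence read after 30 min at room temperature.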

[15] = qHTS assay to identify small molecule agonists of H2AX - cell viability counter screen (AID 1224847; calls by dose curve; also: nearly all actives have a fitted effect of over 30% in size; also: potency is read from the fitted curve at half-maximal effect)
Procedure, shortened: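 CHO-K1 cells plated overnight at 37C, then exposed 3 h at 37C to compounds at 15 concentrations (0.76% DMSO final). Viability by CellTiter-Glo luminescence after 30 min at room temperature.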

[16] = A CellTox Green Cytotoxicity Assay to monitor cytotoxicity in HEK293 cells - 0 hour (AID 1224869); also: nearly all actives have a fitted effect of over 50% in size
Procedure, shortened: (§5)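 Homogeneous no-lysis format: HEK293 cell suspension mixed with CellTox Green reagent, seeded, incubated 5 h at 37 C/5% CO2, then dosed by pintool with compound in DMSO.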

[17] = A CellTox Green Cytotoxicity Assay to monitor cytotoxicity in HEK293 cells - 40 hour (AID 1224871); also: nearly all actives have a fitted effect of over 45% in size; also: potency is read from the fitted curve at half-maximal effect
Procedure, shortened: as §5

[18] = A CellTox Green Cytotoxicity Assay to monitor cytotoxicity in HEK293 cells - 24 hour (AID 1224875); also: nearly all actives have a fitted effect of over 45% in size; also: potency is read from the fitted curve at half-maximal effect
Procedure, shortened: as §5

[19] = qHTS assay to identify small molecule agonists of H2AX (AID 1224845; active = well fitted activation curve with a large enough effect in the signal ratio in the repeat runs, not every such curve was filed as active; the % refers to the signal ratio)
Procedure, shortened: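 Wild-type CHO-K1 cells, plated overnight, exposed 3hr at 37C to 15 concentrations (0.76% DMSO final). Lysed, then HTRF anti-pH2AX (S139) cryptate and anti-H2AX-d2 antibodies, 24 hr room temperature; 665/620 nm emission read.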
% is scaled to controls: 0 for no effect and ±100 for the full control effect.

C1=CC2C3C=CC(C3)C2C1 (centres undefined)
inactive: outcome [1] | Potency [2] | activity change, positive = activation ([3]; at 92.4 µM (top of the series)) -1.35% | Potency [4] | Potency [5] | Potency [6] | Potency [7] | Potency [8] | max response [9] 0.978% | Potency [10] | Potency [11] | Potency [12] | Potency [13]

CN[C@H]1CC[C@@H](c2ccc(Cl)c(Cl)c2)c2ccccc21
inactive: Potency [14] | activity change, positive = activation ([3]; at 42.5 µM (top of the series)) -39% | Potency [16]
active: Potency [15] 49.2 µM | Potency [2] 26.6 µM | Potency [4] 23.9 µM | Potency [5] 23.9 µM | Potency [6] 23.9 µM | Potency [9] 23.9 µM | Potency [10] 19 µM | Potency [11] 23.9 µM | Potency [12] 19 µM | Potency [13] 16.9 µM

CCCCNC(=O)NS(=O)(=O)c1ccc(C)cc1
inactive: Potency [14] | Potency [15] | Potency [2] | activity change, positive = activation ([3]; at 42.5 µM (top of the series)) 4.14% | activity change, positive = activation ([3]; at 92.4 µM (top of the series)) -14.4% and 0.897% | Potency [4] | Potency [5] | Potency [16] | Potency [6] | Potency [17] | Potency [7] | Potency [8] | max response [9] -2.16% and 5.08% and 4.55% | Potency [18] | Potency [10] | Potency [11] | Potency [12] | Potency [13]

C1CCC(C(CC2CCCCN2)C2CCCCC2)CC1 (centres undefined)
active: Potency [15] 55.2 µM | Potency [2] 29.8 µM | Potency [4] 5.35 µM | Potency [5] 10.7 µM | Potency [6] 5.35 µM | Potency [17] 16.9 µM | Potency [7] 19 µM | Potency [8] 21.3 µM | Potency [9] 10.7 µM | Potency [18] 21.3 µM | Potency [10] 12 µM | Potency [11] 5.35 µM | Potency [12] 9.52 µM | Potency [13] 5.35 µM
inactive: activity change, positive = activation ([3]; at 42.5 µM (top of the series)) -54.8% | Potency [16]

Cn1c(=O)c2c(ncn2C)n(C)c1=O
61.9 µM (active) and inactive: Potency [2]
inactive: Potency [14] | Potency [19] | outcome [1] | Potency [15] | activity change, positive = activation ([3]; at 42.5 µM (top of the series)) 0.592% | activity change, positive = activation ([3]; at 92.4 µM (top of the series)) -33.2% and 0.518% | Potency [4] | Potency [5] | Potency [16] | Potency [6] | Potency [17] | Potency [7] | Potency [8] | max response [9] -15% and -0.566% and 6.55% | Potency [18] | Potency [10] | Potency [11] | Potency [12] | Potency [13]

Nc1c(N=Nc2ccc(-c3ccc(N=Nc4cc(S(=O)(=O)O)c5ccccc5c4N)cc3)cc2)cc(S(=O)(=O)O)c2ccccc12
active: Potency [2] 24.3 µM | Potency [4] 48.9 µM | Potency [5] 38.9 µM | Potency [6] 48.9 µM | Potency [7] 38.9 µM | Potency [8] 38.9 µM | Potency [11] 48.9 µM
inactive: activity change, positive = activation ([3]; at 92.4 µM (top of the series)) -40.2% | Potency [16] | Potency [17] | Potency [18] | Potency [10] | Potency [12] | Potency [13]
